Measurements reported in PubChem BioAssay (NCATS).
Inconclusive results are not listed. Values without a mark were called inactive. Calls of active or inactive are those of the source. Calls come from the whole dose curve; as a rule, active = well fitted activation curve with a large enough effect; inconclusive = small, poorly fitted or top-dose-only effect; inactive = flat fitted curve, though single readings scatter.

Target: Cellular tumor antigen p53 (Homo sapiens) (UniProt P04637)
Experiment: Primary qHTS for small molecule compounds that upregulate eGFP-tagged delta133p53alpha (in C-terminal) cells. (AID 2060324);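 for GFP increase (activation): 0% = DMSO wells and 100% = 57.5 µM 5-azacytidine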
Settings: NCI-H358 delta133p53alpha-eGFP (C-terminal tag), GFP fluorescence imaging, 24 h; series mostly up to 57.5 µM; GFP increase (activation): at the top concentration
Description: Assay Development and Screening Technology
National Center for Advancing Translational Sciences (NCATS),
National Institute of Health (NIH), Rockville, Maryland
Cellular senescence (CS) is one of the hallmarks of aging and age-related diseases. Senescent cells are characterized by an irreversible growth arrest, an increase in senescence-associated beta-galactosidase (SA-beta-gal) activity and p16INK4a expression, an activation of the DNA damage response pathways, and the emergence of a senescence-associated secretory phenotype (SASP).
Delta133p53alpha, a human/primate-specific p53 protein isoform, delays or inhibits the induction of CS and SASP in various types of human cells, including progeria-derived fibroblasts, primary normal astrocytes, and CD8+ T lymphocytes. Induction of delta133p53alpha with small molecule compounds may provide therapeutic opportunities for inhibition of senescence/SASP-associated pathologies in progeria syndromes, astrocyte-mediated neuroprotection in neurodegenerative diseases, and possibly prevention and treatment of a wider range of senescence- and aging-associated diseases.
Here we report the development and validation of a cell-based quantitative high throughput screening (qHTS) assay in 1,536-well format. This qHTS assay uses the NCI-H358 cell line with doxycycline-inducible expression of enhanced green fluorescent protein (eGFP)-tagged delta133p53alpha, which allows efficient and highly quantitative measurement of the protein levels.
PROTOCOL TABLE (as described by Inglese J, Shamu CE and Guy RK. 2007)
SEQUENCE No. (e.g., 1, 2, 3, etc.); […] (e.g., Cells, Incubation, Reagent, etc.); VALUE; DESCRIPTION.
1; Cells; 4uL; 800 doxycycline treated cells / well in doxycycline-free media, 1536-well black, clear-bottom low base Aurora microplates.
2; Compounds; 23 nL; Kalypsis pin tool (Wako) equipped with 1536-well pin heads, 5-azacytidine positive control.
3; Incubation; 24 hr; 37C, 5% CO2; 95% relative humidity.
4; Aspiration; 1x; BioTek EL406 washer dispenser (Agilent).
5; Fixing; 3.5% paraformaldehyde, BioTek EL406 washer dispenser (Agilent).
6; Washing; 1x PBS; BioTek EL406 washer dispenser (Agilent).
7; Nuclei staining; 1:1000 dilution of Hoechst 33342 (Thermofisher), BioTek EL406 washer dispenser (Agilent).
8; Incubation; 20 min; in the dark at room temperature.
9; Washing; 2x, 1x PBS (ThermoFisher), BioTek EL406 washer dispenser (Agilent).
10; Reagent; 10 uL; 1x PBS per well, sealed with clear adhesive tape.
11; Detection; Fluorescence, Acumen eX3 laser scanning cytometer (STP Labtech), GFP filters […].
NOTES (numbers refer to sequence numbers above).
1. NCI-H358 cells expressing eGFP-tagged delta133p53alpha were grown in T75 culture flasks and treated with doxycycline for 24h, at 10 ng/ml for eGFP-D133p53a cells (N-terminal cell) and 100 ng/ml for D133p53a-eGFP cells (C-terminal cells). Cells were trypsinized, counted using a Counted 3 Automated Cell Counter (Thermo Fisher), and diluted to a concentration of 200,000 cells/ml. A Multidrop Combi Reagent Dispenser (ThermoFisher) was used to dispense 800 cells/well in […] of doxycycline-free media, into 1536-well black/clear bottom low base plates (AuroraMicroplates).
2. After plating cells, 23 nl of compound library, DMSO vehicle control or positive control (5-azacytidine) were transferred by Pin Tool (Wako). The plate map layout was the same for each plate: (column 1) non-doxycycline treated cells + DMSO vehicle control; (column 2) doxycycline treated cells + DMSO vehicle control baseline; (column 3) doxycycline treated cells + positive control 57.5 uM final concentration 5-azacytidine; (column 4) doxycycline treated cells + serial dilution of 5-azacytidine, 16-point 1:2 titration spanning 1.8 nM to […] final concentration; (columns 5-48) doxycycline treated cells + titration of library compounds.
3. Cells were incubated at 37 °C, 5 % CO2, 95% RH with breathable metal lid for 24h.
4-10. […] […]
Potency is the fitted concentration of half-maximal effect.

Cellular tumor antigen p53 (Homo sapiens), sequence (P04637 whole entry, looked up): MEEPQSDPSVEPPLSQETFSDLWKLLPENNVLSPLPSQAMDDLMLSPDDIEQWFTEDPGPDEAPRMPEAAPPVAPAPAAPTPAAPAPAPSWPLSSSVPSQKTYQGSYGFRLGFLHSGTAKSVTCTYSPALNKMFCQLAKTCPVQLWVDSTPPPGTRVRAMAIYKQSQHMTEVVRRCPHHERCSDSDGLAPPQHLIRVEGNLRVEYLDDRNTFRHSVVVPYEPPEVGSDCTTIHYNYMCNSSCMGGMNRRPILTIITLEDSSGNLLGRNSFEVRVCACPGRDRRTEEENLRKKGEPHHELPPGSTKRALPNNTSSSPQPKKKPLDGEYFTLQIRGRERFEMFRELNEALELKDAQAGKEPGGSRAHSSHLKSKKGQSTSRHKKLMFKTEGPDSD

| Compound | GFP increase (activation) [%] | Potency |
| --- | --- | --- |
| Clc1cnc(Oc2ccc(Oc3ncc(Cl)cc3Cl)cc2)c(Cl)c1 | -4.08 | – |
| CN1C2CCC1CC(OC(=O)c1cc(Cl)cc(Cl)c1)C2 (stereo not given) | 3.57 | – |
| CCCC[N+]1(C)C2CC(OC(=O)[C@H](CO)c3ccccc3)CC1C1OC12 (stereo not given in full) | -0.387 | – |
| CC(N)Cc1c[nH]c2ccc(O)cc12 (stereo not given) | -1.06 | – |
| O=C(O)[C@@H]1CCN1 | -4.23 | – |
| NNC(=O)c1ccc(O)cc1 | 1.19 | – |
| CC(=O)NBr | -11.6 | – |
| C[C@H](N)Cc1cccc(C(F)(F)F)c1 | -5.94 | – |
| Oc1ccc2c3c1O[C@H]1c4oc5ccccc5c4C[C@@]4(O)C(C2)N(CC2CC2)CCC314 (stereo not given in full) | 15 | – |
| COc1cc(C(O)CN)ccc1O (stereo not given) | -9.2 | – |
| c1ccc2c(N3CCNCC3)cccc2c1 | 10.3 | – |
| CN1CCC[C@@H]1Cc1c[nH]c2ccc(Nc3ncccc3[N+](=O)[O-])cc12 | 2.66 | – |
| CC(C)(C)NCC(O)c1ccccc1Cl (stereo not given) | -4.6 | – |
| CCCN1CCC[C@H](c2cccc(O)c2)C1 | -10.6 | – |
| CC[C@@]1(O)C(=O)OCc2c1cc1n(c2=O)Cc2cc3ccccc3nc2-1 | – | 3.79 µM (active) |
| O=[N+]([O-])c1cc(O)c(O)c([N+](=O)[O-])c1 | -16.2 | – |
| NCCc1ccc(O)cc1 | 0.0491 | – |
| C#CCN[C@H](C)Cc1ccccc1 | 3.48 | – |
| CC(=O)[C@H]1CC[C@H]2[C@@H]3CC[C@H]4C[C@](C)(O)CC[C@]4(C)[C@H]3CC[C@]12C | 7.16 | – |
| N#C/C(=C/c1ccc(O)c(O)c1)C(N)=S | 7.81 | – |

| Compound | GFP increase (activation) [%] | Potency |
| --- | --- | --- |
| NCCCP(=O)(O)O | -1.88 | – |
| CC(=O)NCCc1c[nH]c2ccccc12 | 5.67 | – |
| CC(C)(C)OC(=O)NC1[C@H]2CNC[C@@H]12 (stereo not given in full) | 8.2 | – |
| C=CCN1C[C@@H](C)N([C@H](c2ccc(C(=O)N(CC)CC)cc2)c2cccc(OC)c2)C[C@@H]1C | -1.59 | – |
| Cc1cc([C@@H]2CCCN2C)on1 | -8.8 | – |
| NC(=O)c1ccc(OCC(O)CN2CC=C(c3ccc(F)cc3)CC2)cc1 (stereo not given) | -1.18 | – |
| C[N+]1(C)CCOC(O)(c2ccc(-c3ccc(C4(O)C[N+](C)(C)CCO4)cc3)cc2)C1 (stereo not given) | 1.19 | – |
| CC(=O)[C@H]1CCC2C3CC[C@H]4C[C@H](O)CC[C@]4(C)C3CC[C@@]21C (stereo not given in full) | -5.38 | – |
| Cc1ncc(CNC(=O)N(CCCl)N=O)c(N)n1 | -10.1 | – |
| C[N+](C)(C)CCOC(=O)CBr | 8.73 | – |
| NC(N)=NOCC[C@H](N)C(=O)O | -10.6 | – |
| CC(C)NP(=O)(NC(C)C)OP(=O)(NC(C)C)NC(C)C | -6.59 | – |
| COc1ccc(C(CN(C)C)C2(O)CCCCC2)cc1 (stereo not given) | -15.3 | – |
| NC1CCc2cc(O)c(O)cc2C1 (stereo not given) | 15.4 | – |
| NCC1(CC(=O)O)CCCCC1 | 2.1 | – |
| Cc1sc2ccccc2c1CC1=NCCN1 | 1.22 | – |
| C[C@@H]1O[C@H](C[N+](C)(C)C)C[C@H]1O | -6.11 | – |
| C[N+]1(C)C2CCC1CC(OC(=O)C(CO)c1ccccc1)C2 (stereo not given) | – | inactive |
| CCCCCN(C)CCC(O)(P(=O)(O)O)P(=O)(O)O | 3.12 | – |
| CCn1cnc2c(Nc3cccc(Cl)c3)nc(N[C@@H]3CCCC[C@@H]3N)nc21 | – | 5.36 µM (active) |
